The list is not random: actives were taken first. Their share in the collection is about 2.7%.
HIV Env fusion – inhibitors of HIV Env-mediated cell fusion. HeLa-JRFL Env/CEM21 cell fusion, luciferase. inhibition, % at 12.3 µM. 360,000 tested, 1.1% active;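 active means mean replicate inhibition score of at least 50 and every replicate individually at or above 50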;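 further: 0% = plate neutral controls and 100% = maraviroc near 300 nM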
PAX8 reporter – inhibitors of PAX8 transcriptional activity in RMG-I cells. 360,000 tested, 1.2% active. inhibition, % at 12.6 µM. RMG-I TPO-luciferase reporter, SteadyGlo, 24 h;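 active means mean replicate inhibition at least 60% with every replicate also reaching 60%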;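 further: luciferase light reporting Pax8 driven TPO promoter activity; plate controls were median of neutral control wells for no effect and mitoxantrone controls for full effect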
EWS-Fli block – inhibitors of EWS/Fli oncoprotein transcriptional activity. 350,000 tested, 0.67% active. A673 NR0B1-luciferase reporter, viability-normalised. inhibition, % at 12.6 µM;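 active means mean inhibition of at least 50% after viability correction, with every replicate also passing that limit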;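 further: firefly luciferase signal divided by Alamar Blue viability fluorescence both relative to DMSO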
INS-1E GSIS act – GLuc luminescence reporter in INS-1E cells, primary screen for activators of glucose-dependent secretion of insulin | INS-1E GLuc reporter insulin secretion, 2-3 h | activation, % at 16.6 µM | 370,000 tested, 0.61% active | AID 743287;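 active means lowest replicate activation of at least 40%, so every replicate reaches that level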;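 further: 0% = median of neutral control wells and 100% = median of IBMX positive control wells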
F508del corr – CFTR F508del correction in bronchial cells | CFBE cells, YFP halide quenching; stimulated with forskolin plus potentiator P3; % fluorescence drop versus neutral controls | AID 720511 | activity (quench increase), % at 7.58 µM | 350,000 tested, 0.36% active;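 active means mean added fluorescence quench of at least 8% versus neutral control, with both replicates also reaching 8%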;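 further: cells transiently co-express mutant CFTR-F508del with the halide-sensitive YFP; corrector assay measuring rescue of mutant channel to the surface after 24 h compound exposure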
PGC1a acetyl inh – PGC1a acetylation modulation, inhibitor mode | U2OS PGC1a acetylation, AlphaScreen anti-acetyl-lysine; with virally co-expressed GCN5 acetyltransferase | inhibition, % at 15.6 µM | 350,000 tested, 0.17% active;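 active means every replicate shows inhibition of at least 40%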;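 further: 0% = neutral control wells and 100% = positive control wells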
* hit, by the source's call; ? = inconclusive; · = no result shown; [ ] = another dose, or the depositor's remark.

SMILES	HIV Env fusion	PAX8 reporter	EWS-Fli block	INS-1E GSIS act	F508del corr	PGC1a acetyl inh
Oc1ccc(C[C@H]2CNC(=S)N2CC2CCCN2C[C@H](Cc2ccccc2)N2C[C@H](Cc3ccc(O)cc3)N(CC3CCCCCC3)C2=S)cc1 (stereo partly specified)	14.6	72.5*	19.5	279.6	3.4	-10.3
COc1cc(/C=C2/SC(=Nc3ccc(O)cc3)NC2=O)cc(OC)c1O	-59.5	10.1	23.0	3.8	14.6*	-5.9
O=S(=O)(c1ccc(=S)[nH]c1)N1CCOCC1	11.0	-5.5	3.7	16.4	-0.4	·
Cc1ccc(S(=O)(=O)N2C[C@H](O)COC[C@@H]3O[C@H](CC(=O)NCCN4CCCCC4)CC[C@H]32)cc1	·	-9.5	-8.0	2.4	1.4	-4.6
C[C@@H]1CN([C@H](C)CO)C(=O)c2cc(NC(=O)CCC(F)(F)F)ccc2O[C@@H]1CN(C)CC1CCCCC1	6.5[16.7 µM]	-25.4	-0.1	18.1	3.1	-2.4
COc1ccccc1-c1ccc2c(c1)[C@@H]1[C@@H](CCN1S(=O)(=O)c1ccccc1F)[C@H](CO)N2	·	80.9*	17.8	21.8	1.5	-7.5
COc1ccc(Cl)cc1C(=O)Nc1nc2ccccc2[nH]1	-38.4	41.6	72.3*	29.6	0.6	·
COc1ccc2cc3[n+](cc2c1O)CCc1cc2c(cc1-3)OCO2	3.0	-4.8	-17.6	4.3	-1.1	·
COCCCN=C1NN=C(c2cc(C)n(-c3ccccc3F)c2C)CS1	-0.3	-36.2	57.9*	4.0	2.4	·
C[C@H]1CN([C@@H](C)CO)C(=O)Cc2cc(NS(=O)(=O)c3ccc(Cl)cc3)ccc2O[C@H]1CN(C)Cc1ccc(C(=O)Nc2ccccc2N)cc1	·	24.7	9.3	-4.4	-0.2	-19.4
C[C@@H]1CN([C@@H](C)CO)C(=O)c2cc(NS(=O)(=O)c3ccc(F)cc3)ccc2O[C@@H](C)CCCCO[C@@H]1CN(C)S(=O)(=O)c1ccc(Cl)cc1	-65.2[16.7 µM]	46.4	-3.1	12.1	3.8	3.4
CCC(=O)N[C@@H]1C[C@@H]2O[C@H](CO)CC[C@@H]2O[C@@H]1CCc1ccc(-c2cccc(OC)c2)cc1	·	·	8.0	·	-1.2	-18.1
C[C@@H]1CN([C@H](C)CO)C(=O)Cc2cc(NC(=O)Nc3ccccc3)ccc2O[C@@H]1CN(C)C	1.2[16.7 µM]	-9.1	-1.9	7.5	1.3	-24.2
COc1cc(CN2CC3(CN(C(=O)NC(C)C)C3)c3c(n(C)c4cc(OC)ccc34)[C@@H]2CO)cc(OC)c1	·	·	8.4	26.2	0.8	·
CCN1C(=O)c2cccc3c(S(=O)(=O)N(C(C)=O)c4ccc(OC(C)=O)cc4)ccc1c23	·	15.6	28.2	-23.0	15.6*	4.8
C[C@@H]1CCCCO[C@@H](CN(C)Cc2ccccc2)[C@H](C)CN([C@@H](C)CO)C(=O)c2cc(NC(=O)Nc3ccc(C(F)(F)F)cc3)ccc2O1	?	105.8*	-1.3	13.5	1.3	4.7
C[C@H]1CN([C@@H](C)CO)C(=O)Cc2cc(NC(=O)Nc3cccc4ccccc34)ccc2O[C@H]1CN(C)S(=O)(=O)c1ccccc1	71.4*[16.7 µM]	37.0	7.7	0.6	3.1	-3.6
COc1ccc(S(=O)(=O)Nc2ccc3c(c2)C(=O)N([C@@H](C)CO)C[C@H](C)[C@@H](CN(C)C(=O)Nc2ccc(F)cc2)OCCCC[C@H](C)O3)cc1	19.3[16.7 µM]	84.7*	-4.4	2.3	-3.5	1.8
COc1ccc(C2c3ccc4ccccc4c3Oc3ncn(CCO)c(=N)c32)cc1OC (stereo unspecified)	·	·	·	13.1	·	7.4
CC(C)C[C@H]1COCn2nncc2CC[C@@H](Cc2ccccc2)C(=O)N1	65.6*[16.7 µM]	1.6	2.8	-2.4	·	·
Cc1cc(C(=O)COC(=O)CC(NC(N)=O)c2ccc(Cl)cc2)c(C)n1C (stereo unspecified)	·	11.2	-4.4	-6.9	-0.7	-1.6

Compound activity as filed in PubChem.
